Experimental data taken from PubChem BioAssay (NCATS).
Inconclusive results are not listed. Entries that show only a call come without a potency. Activity calls are given as the source filed them. Calls come from the whole dose curve; as a rule, active = well fitted inhibition curve with a large enough effect; inconclusive = small, poorly fitted or top-dose-only effect; inactive = no such curve, though single readings can be large or run the other way.

Target: Retinaldehyde dehydrogenase 3 (Homo sapiens) (UniProt P47895)
Experiment: qHTS for Inhibitors of the Aldehyde Dehydrogenase Family (ALDH1A3) Confirmatory screens (AID 2061311); note: nearly all actives have a fitted effect of over 60% in size; note: potency is the fitted concentration of half-maximal effect
Conditions: ALDH inhibition qHTS; series mostly up to 46 µM

Q: Which Potency does the source give for Cc1ccc(OCCn2c3c(c4ccccc42)CN(C(=O)C2CCCCC2)CC3)cc1 here?
A: The Potency was 11.3 µM (active).

Q: Which activity change, negative = inhibition does the source give for Cc1cc(-c2nnc3n2CCCCC3)c(C)n1-c1cccc2ccccc12 here?
A: The activity change, negative = inhibition was -18.8% [at 0.022 µM] (inactive).

Q: Nc1nccc(-c2c(-c3ccc(F)cc3)ncn2C2CCCCC2)n1 was tested. Which Potency did it give?
A: Its Potency is “inactive”.

Q: How did the Potency turn out when Cc1csc(CN(C)c2ncnc3ccc(-c4ccc5c(c4)OCO5)cc23)n1 was run?
A: The Potency was 25.1 µM (active).

Q: How did the Potency turn out when CCCCN1C(=O)c2ccccc2NC1c1ccc(OC)c(COc2ccc(NC(C)=O)cc2)c1 (centres undefined) was run?
A: Its Potency is 12.6 µM (active).

Q: How did the Potency turn out when C=C1[C@@H](OC(C)=O)CC[C@@]2(C)[C@@H](OC(C)=O)[C@H](OC(C)=O)C3=C(C)C[C@H](OC(=O)C(C)CC)[C@@H]([C@@H](OC(C)=O)[C@H]12)C3(C)C (some centres undefined) was run?
A: The Potency was “inactive”.

Q: O=C([C@@H]1CCCN(c2ccc3[nH]c(C4(n5cc(Cl)cn5)CC4)nc3n2)C1)N1CCCC1 was tested. Which Potency did it give?
A: The Potency was “inactive”.

Q: CC(C)(Nc1nc(-c2ccccc2C(F)(F)F)nc2ccccc12)c1ccc(-c2cccc(C(F)(F)F)c2)cc1 was tested. Which Potency did it give?
A: The Potency was “inactive”.

Q: For Cc1ccc(CN(C)c2ncnc3ccc(-c4ccc(C#N)n4C)cc23)o1, which Potency is on record?
A: The Potency was 22.4 µM (active).

Q: With Cc1ccc2nc3sc(C(=O)N4CCCCC4)cc3cc2c1 as the compound, how does the Potency read?
A: Its Potency is 12.7 µM (active).

Q: How did the Potency turn out when c1nc(NCC2CC2)c2cc(-c3ccc4c(c3)OCO4)ccc2n1 was run?
A: The Potency was “inactive”.

Q: With O=C1Nc2ccccc2/C1=C/c1cccc(C(=O)O)c1 as the compound, how does the Potency read?
A: Its Potency is 4 µM (active).

Q: How did the Potency turn out when COc1ccc(C2Nc3ccccc3C(=O)N2Cc2ccc(-c3ccccc3)cc2)cc1COc1ccc(NC(C)=O)cc1 (centres undefined) was run?
A: The Potency was 11.2 µM (active).

Q: With Cc1ccc(-c2cnn(CC(=O)NCCc3ccccc3)c(=O)c2)cc1 as the compound, how does the Potency read?
A: Its Potency is 14.1 µM (active).

Q: Which Potency does the source give for CN(C)c1ccc(C(=O)NCC(=O)OC(C(=O)Nc2cc(C(F)(F)F)ccc2Cl)c2ccccc2)cc1 (centres undefined) here?
A: The Potency was 11.3 µM (active).

Q: With Nc1ccc(Nc2cc(O)c3ncccc3c2)cc1 as the compound, how does the Potency read?
A: Its Potency is 0.712 µM (active).

Q: How did the Potency turn out when CC(=O)Nc1sc2c(c1-c1nc3ccccc3s1)CN(C(C)C)C2 was run?
A: Its Potency is “inactive”.

Q: Which Potency does the source give for Cc1ccc(NC(=O)CN2C(=O)N/C(=C\c3cccn3-c3ccc(C(=O)O)cc3)C2=O)cc1 here?
A: Its Potency is “inactive”.

Q: For NC(=O)C1CCN(c2nccc(-c3ccc4c(c3)OCCCO4)n2)CC1, which Potency is on record?
A: The Potency was 12.7 µM (active).

Q: For NC(=O)C1CCN(c2nc(-c3cc4ccccc4o3)cs2)CC1, which Potency is on record?
A: Its Potency is “inactive”.

Q: For CNC(=O)C1CCN(c2nc(-c3ccc(Br)cc3)cs2)CC1, which Potency is on record?
A: Its Potency is “inactive”.

Q: With N#Cc1cccnc1SC1=NS(=O)(=O)c2ccccc21 as the compound, how does the Potency read?
A: The Potency was 1.27 µM (active).

Q: Which Potency does the source give for CN1C(=O)Cc2cc([S+](=O)([O-])N3CCN([S+](=O)([O-])c4c(F)cccc4F)CC3)ccc21 here?
A: Its Potency is “inactive”.

Q: For N#Cc1cnc(NS(=O)(=O)c2ccc(NC(=O)Cc3ccc(Cl)c(Cl)c3)cc2)s1, which Potency is on record?
A: The Potency was “inactive”.

Q: For O=c1[nH]c(CN2CCOCC2)nc2sc3c(c12)CCCC3, which Potency is on record?
A: The Potency was “inactive”.

Q: Which Potency does the source give for Cc1ccc(CN(C)c2ccc(N3CCN(C)CC3)cc2)cc1 here?
A: Its Potency is 20.1 µM (active).

Q: O=C(OCC#CCSc1nnc(-c2cccc3ccccc23)o1)c1ccncc1 was tested. Which Potency did it give?
A: The Potency was 2.01 µM (active).

Q: C/C(=C\c1cccc(C(F)(F)F)c1)C1Nc2cccc3cccc(c23)N1 was tested. Which Potency did it give?
A: The Potency was 11.3 µM (active).

Q: Which Potency does the source give for Cc1ccc(S(=O)(=O)Nc2cc(C(F)(F)F)ccc2C(=O)Nc2nc(-c3ccccc3)cs2)cc1 here?
A: The Potency was “inactive”.

Q: CN(C)[C@H]1CCN(c2cccc(Nc3nn4c(=O)c5ccccc5nc4s3)c2)C1 was tested. Which Potency did it give?
A: The Potency was 3.18 µM (active).

Target: Retinal dehydrogenase 2 (Homo sapiens) (UniProt O94788)
Experiment: qHTS for Inhibitors of the Aldehyde Dehydrogenase Family (ALDH1A2) Confirmation screens (AID 2061314); note: nearly all actives have a fitted effect of over 65% in size; note: potency is the fitted concentration of half-maximal effect
Conditions: ALDH1A2 enzyme inhibition qHTS confirmation; series mostly up to 45.9 µM

Q: With N#Cc1c(-c2ccc(Br)cc2)no[n+]1[O-] as the compound, how does the Potency read?
A: Its Potency is 7.12 µM (active).

Q: For c1csc(CNc2ccc(N3CCOCC3)cc2)c1, which Potency is on record?
A: Its Potency is 22.5 µM (active).

Q: How did the Potency turn out when COc1ccc(C2Oc3ccccc3C(=O)N2Cc2ccccc2)cc1COc1ccc(NC(C)=O)cc1 (centres undefined) was run?
A: Its Potency is 7.12 µM (active).

Q: COc1ccc(C2Nc3ccccc3C(=O)N2Cc2ccc(CNC(=O)CO)cc2)cc1COc1ccc(NC(C)=O)cc1 (centres undefined) was tested. Which Potency did it give?
A: The Potency was 12.7 µM (active).

Q: Which Potency does the source give for COc1ccc(C2Nc3ccccc3C(=O)N2Cc2ccncc2)cc1COc1ccc(NC(C)=O)cc1 (centres undefined) here?
A: The Potency was 5.04 µM (active).

Q: With COc1ccc(C2=Nn3c(nnc3-c3ccccc3OC)SC2)cc1 as the compound, how does the Potency read?
A: The Potency was “inactive”.

Q: For Cc1ccc(N[S+](=O)([O-])c2cc3c(cc2Cl)NC(=O)CO3)cc1Br, which Potency is on record?
A: The Potency was 14.2 µM (active).

Q: Which Potency does the source give for N#Cc1nc(Nc2ccccc2)nc(NC2CCCCC2)n1 here?
A: The Potency was “inactive”.

Q: With CNc1oc(-c2c[nH]c3ccccc23)nc1C#N as the compound, how does the Potency read?
A: The Potency was “inactive”.

Q: With COc1ccc(-c2nc3ccccc3c(=O)n2Cc2ccco2)cc1COc1ccc(NC(C)=O)cc1 as the compound, how does the Potency read?
A: The Potency was 12.7 µM (active).

Target: Retinaldehyde dehydrogenase 3 (Homo sapiens) (UniProt P47895)
Experiment: qHTS for Inhibitors of the Aldehyde Dehydrogenase Family (ALDH1A3) Primary screen (AID 2061315)
Conditions: ALDH inhibition qHTS; series mostly up to 56 µM

Q: How did the Potency turn out when Cc1ccc(OCCn2c3c(c4ccccc42)CN(C(=O)C2CCCCC2)CC3)cc1 was run?
A: Its Potency is “inactive”.

Q: How did the Potency turn out when Nc1nccc(-c2c(-c3ccc(F)cc3)ncn2C2CCCCC2)n1 was run?
A: Its Potency is “inactive”.

Q: How did the Potency turn out when Cc1csc(CN(C)c2ncnc3ccc(-c4ccc5c(c4)OCO5)cc23)n1 was run?
A: Its Potency is “inactive”.

Q: N#Cc1c(-c2ccc(Br)cc2)no[n+]1[O-] was tested. Which Potency did it give?
A: The Potency was “inactive”.

Q: For CCCCN1C(=O)c2ccccc2NC1c1ccc(OC)c(COc2ccc(NC(C)=O)cc2)c1 (centres undefined), which Potency is on record?
A: The Potency was “inactive”.

Q: With C=C1[C@@H](OC(C)=O)CC[C@@]2(C)[C@@H](OC(C)=O)[C@H](OC(C)=O)C3=C(C)C[C@H](OC(=O)C(C)CC)[C@@H]([C@@H](OC(C)=O)[C@H]12)C3(C)C (some centres undefined) as the compound, how does the Potency read?
A: Its Potency is “inactive”.

Q: How did the Potency turn out when O=C([C@@H]1CCCN(c2ccc3[nH]c(C4(n5cc(Cl)cn5)CC4)nc3n2)C1)N1CCCC1 was run?
A: The Potency was “inactive”.

Q: For CC(C)(Nc1nc(-c2ccccc2C(F)(F)F)nc2ccccc12)c1ccc(-c2cccc(C(F)(F)F)c2)cc1, which Potency is on record?
A: The Potency was “inactive”.

Q: How did the Potency turn out when COc1ccc(C2Oc3ccccc3C(=O)N2Cc2ccccc2)cc1COc1ccc(NC(C)=O)cc1 (centres undefined) was run?
A: Its Potency is “inactive”.

Q: For COc1ccc(C2Nc3ccccc3C(=O)N2Cc2ccc(CNC(=O)CO)cc2)cc1COc1ccc(NC(C)=O)cc1 (centres undefined), which Potency is on record?
A: Its Potency is “inactive”.

Q: For Cc1ccc(CN(C)c2ncnc3ccc(-c4ccc(C#N)n4C)cc23)o1, which Potency is on record?
A: The Potency was “inactive”.

Q: Which Potency does the source give for Cc1ccc2nc3sc(C(=O)N4CCCCC4)cc3cc2c1 here?
A: Its Potency is “inactive”.

Q: Which Potency does the source give for c1nc(NCC2CC2)c2cc(-c3ccc4c(c3)OCO4)ccc2n1 here?
A: Its Potency is “inactive”.

Q: With COc1ccc(C2Nc3ccccc3C(=O)N2Cc2ccncc2)cc1COc1ccc(NC(C)=O)cc1 (centres undefined) as the compound, how does the Potency read?
A: The Potency was “inactive”.

Q: With COc1ccc(C2Nc3ccccc3C(=O)N2Cc2ccc(-c3ccccc3)cc2)cc1COc1ccc(NC(C)=O)cc1 (centres undefined) as the compound, how does the Potency read?
A: Its Potency is “inactive”.

Q: With COc1ccc(C2=Nn3c(nnc3-c3ccccc3OC)SC2)cc1 as the compound, how does the Potency read?
A: Its Potency is “inactive”.

Q: Which Potency does the source give for Cc1ccc(-c2cnn(CC(=O)NCCc3ccccc3)c(=O)c2)cc1 here?
A: The Potency was “inactive”.

Q: Which Potency does the source give for Cc1ccc(N[S+](=O)([O-])c2cc3c(cc2Cl)NC(=O)CO3)cc1Br here?
A: Its Potency is “inactive”.

Q: With CN(C)c1ccc(C(=O)NCC(=O)OC(C(=O)Nc2cc(C(F)(F)F)ccc2Cl)c2ccccc2)cc1 (centres undefined) as the compound, how does the Potency read?
A: The Potency was “inactive”.

Q: Which Potency does the source give for CC(=O)Nc1sc2c(c1-c1nc3ccccc3s1)CN(C(C)C)C2 here?
A: Its Potency is “inactive”.

Q: How did the Potency turn out when Cc1ccc(NC(=O)CN2C(=O)N/C(=C\c3cccn3-c3ccc(C(=O)O)cc3)C2=O)cc1 was run?
A: Its Potency is “inactive”.

Q: With NC(=O)C1CCN(c2nccc(-c3ccc4c(c3)OCCCO4)n2)CC1 as the compound, how does the Potency read?
A: The Potency was “inactive”.

Q: With NC(=O)C1CCN(c2nc(-c3cc4ccccc4o3)cs2)CC1 as the compound, how does the Potency read?
A: The Potency was “inactive”.

Q: Which Potency does the source give for CNC(=O)C1CCN(c2nc(-c3ccc(Br)cc3)cs2)CC1 here?
A: Its Potency is “inactive”.

Q: For N#Cc1nc(Nc2ccccc2)nc(NC2CCCCC2)n1, which Potency is on record?
A: Its Potency is “inactive”.

Q: Which Potency does the source give for CN1C(=O)Cc2cc([S+](=O)([O-])N3CCN([S+](=O)([O-])c4c(F)cccc4F)CC3)ccc21 here?
A: The Potency was “inactive”.

Q: With N#Cc1cnc(NS(=O)(=O)c2ccc(NC(=O)Cc3ccc(Cl)c(Cl)c3)cc2)s1 as the compound, how does the Potency read?
A: The Potency was “inactive”.

Q: O=c1[nH]c(CN2CCOCC2)nc2sc3c(c12)CCCC3 was tested. Which Potency did it give?
A: Its Potency is “inactive”.

Q: O=C(OCC#CCSc1nnc(-c2cccc3ccccc23)o1)c1ccncc1 was tested. Which Potency did it give?
A: The Potency was “inactive”.

Q: With C/C(=C\c1cccc(C(F)(F)F)c1)C1Nc2cccc3cccc(c23)N1 as the compound, how does the Potency read?
A: Its Potency is “inactive”.

Q: How did the Potency turn out when CNc1oc(-c2c[nH]c3ccccc23)nc1C#N was run?
A: Its Potency is “inactive”.

Q: For COc1ccc(-c2nc3ccccc3c(=O)n2Cc2ccco2)cc1COc1ccc(NC(C)=O)cc1, which Potency is on record?
A: The Potency was “inactive”.

Q: Which Potency does the source give for Cc1ccc(S(=O)(=O)Nc2cc(C(F)(F)F)ccc2C(=O)Nc2nc(-c3ccccc3)cs2)cc1 here?
A: Its Potency is “inactive”.

Q: How did the Potency turn out when CN(C)[C@H]1CCN(c2cccc(Nc3nn4c(=O)c5ccccc5nc4s3)c2)C1 was run?
A: Its Potency is “inactive”.
